From article PMC7862700, “An all-to-all approach to the identification of sequence-specific readers for epigenetic DNA modifications on cytosine”

Assays:
Test in all cases: DAPPL (digital affinity profiling via proximity ligation, sequencing); 10 mM Tris-HCl pH 7.5, 50 mM NaCl, 1 mM DTT, 4% glycerol, room temperature, 30 min; GST-TFs on glutathione beads, 16-mer random dsDNA library, 0.1% formaldehyde crosslink after washing; high values mean tight binding
Settings in all cases: protein: recombinant; tags: N-terminal GST; dsDNA, one strand shown
GABPA = molecular target: T1, GABPA (Homo sapiens, UniProt Q06546 1-454)
T1 sequence: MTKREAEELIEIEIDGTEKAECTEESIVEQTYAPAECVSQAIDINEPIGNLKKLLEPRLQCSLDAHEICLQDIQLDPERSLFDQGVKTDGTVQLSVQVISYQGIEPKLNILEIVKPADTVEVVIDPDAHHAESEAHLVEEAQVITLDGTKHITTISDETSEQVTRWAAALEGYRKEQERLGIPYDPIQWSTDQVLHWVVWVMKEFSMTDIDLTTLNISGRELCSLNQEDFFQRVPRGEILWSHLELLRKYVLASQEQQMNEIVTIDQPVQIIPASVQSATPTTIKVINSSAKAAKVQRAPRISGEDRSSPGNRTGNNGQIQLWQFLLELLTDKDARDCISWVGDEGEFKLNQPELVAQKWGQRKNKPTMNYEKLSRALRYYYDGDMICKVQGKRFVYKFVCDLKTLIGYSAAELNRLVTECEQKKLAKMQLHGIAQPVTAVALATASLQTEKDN
Outline: (§1)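 GST fusions of human transcription factors were expressed in yeast and captured with glutathione beads. Once given DNA barcodes and pooled alongside a tag-only sample, they were incubated for 30 min at room temperature with 200 nmole of a random double-stranded 16-mer DNA library in Tris/NaCl/DTT/glycerol buffer, then washed, crosslinked (0.1% formaldehyde), proximity-ligated, PCR-amplified and sequenced on an Illumina NextSeq500. The binding signal of each hexamer is its read frequency for a factor divided by its frequency for the tag-only sample.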

ELK3 = molecular target: T2, ELK3 (Homo sapiens, UniProt P41970 1-407)
T2 sequence: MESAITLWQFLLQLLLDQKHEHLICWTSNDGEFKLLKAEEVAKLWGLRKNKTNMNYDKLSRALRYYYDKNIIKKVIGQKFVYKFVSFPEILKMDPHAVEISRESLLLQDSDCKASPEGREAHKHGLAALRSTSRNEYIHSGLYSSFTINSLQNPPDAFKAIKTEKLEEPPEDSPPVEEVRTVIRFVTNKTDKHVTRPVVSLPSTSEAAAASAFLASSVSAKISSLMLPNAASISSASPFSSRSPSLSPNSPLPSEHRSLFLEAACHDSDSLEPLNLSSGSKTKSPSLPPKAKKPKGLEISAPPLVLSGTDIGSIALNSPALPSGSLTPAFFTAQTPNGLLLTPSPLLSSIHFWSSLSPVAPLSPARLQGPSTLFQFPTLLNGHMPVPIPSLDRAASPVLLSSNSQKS
Outline: as §1

ETV5 = ETV5 (Homo sapiens, UniProt P41161 1-510)
Outline: as §1

ELF3 = molecular target: T3, ELF3 (Homo sapiens, UniProt P78545 1-371)
T3 sequence: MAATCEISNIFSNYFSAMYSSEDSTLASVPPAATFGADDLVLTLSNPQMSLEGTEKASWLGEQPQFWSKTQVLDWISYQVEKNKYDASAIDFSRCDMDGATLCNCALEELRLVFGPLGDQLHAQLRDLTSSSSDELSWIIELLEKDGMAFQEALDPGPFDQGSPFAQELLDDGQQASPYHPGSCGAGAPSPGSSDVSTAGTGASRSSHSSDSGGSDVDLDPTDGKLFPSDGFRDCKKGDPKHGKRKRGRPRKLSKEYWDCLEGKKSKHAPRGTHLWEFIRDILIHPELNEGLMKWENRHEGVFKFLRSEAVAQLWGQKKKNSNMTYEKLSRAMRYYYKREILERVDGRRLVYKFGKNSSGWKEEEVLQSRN
Outline: as §1

ETV3 = molecular target: T4, ETV3 (Homo sapiens, UniProt P41162-2 1-143)
T4 sequence: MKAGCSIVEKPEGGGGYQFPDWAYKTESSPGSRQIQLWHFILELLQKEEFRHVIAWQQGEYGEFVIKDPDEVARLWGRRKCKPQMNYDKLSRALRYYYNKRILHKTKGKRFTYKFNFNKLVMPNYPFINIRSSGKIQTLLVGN
Outline: as §1

ETV5, sequence (P41161 whole entry): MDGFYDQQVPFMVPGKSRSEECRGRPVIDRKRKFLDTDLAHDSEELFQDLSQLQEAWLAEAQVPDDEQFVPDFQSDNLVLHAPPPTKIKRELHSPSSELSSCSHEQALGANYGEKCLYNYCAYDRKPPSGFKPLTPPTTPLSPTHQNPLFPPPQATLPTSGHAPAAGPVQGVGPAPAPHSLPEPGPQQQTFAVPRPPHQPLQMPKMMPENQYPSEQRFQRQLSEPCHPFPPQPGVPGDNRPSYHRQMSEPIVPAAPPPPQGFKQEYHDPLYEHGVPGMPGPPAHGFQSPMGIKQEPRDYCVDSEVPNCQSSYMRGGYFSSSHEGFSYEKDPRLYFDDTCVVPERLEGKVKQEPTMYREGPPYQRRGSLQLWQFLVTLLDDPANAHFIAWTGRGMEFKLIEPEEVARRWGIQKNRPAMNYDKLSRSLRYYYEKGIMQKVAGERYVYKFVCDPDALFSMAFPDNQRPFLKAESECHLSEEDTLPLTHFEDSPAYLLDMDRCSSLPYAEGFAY

For GAGCTT, which binding signal (GABPA) is on record?
The binding signal was 1.08 fold enrichment (6-mer frequency, TF over GST control).

And the binding signal (ELK3)?
The binding signal was 1.02 fold enrichment (6-mer frequency, TF over GST control).

And the binding signal (ETV5)?
Its binding signal is 1.04 fold enrichment (6-mer frequency, TF over GST control).

What about the binding signal (ELF3) of the same sequence?
Its binding signal is 1.04 fold enrichment (6-mer frequency, TF over GST control).

What about the binding signal (ETV3) of the same sequence?
Its binding signal is 1.03 fold enrichment (6-mer frequency, TF over GST control).
